The sample as a whole holds a higher share of hits than the screen did.
GluA2 TARP mod: GluA2-stargazin AMPA receptor complex modulation; hit rate 3.5% among 40,000; O88602+P19491; calls only at 30 µM; HEK293 GluA2+stargazin, membrane potential dye (FDSS), glutamate EC50; hits were called plate by plate, in both directions;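 active means any of four per-well response measures lying three or more SD from its plate-wide compound average, in either direction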
GIRK2 activator: Activates human GIRK2-containing potassium channels | P48051 | HEK293 GIRK2/NPY4 cells, thallium flux fluorescence | activation (% efficacy), % for hits at 37.5 µM | 34,000 tested, under 10 active | AID 1259324;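 active means primary screen hit, no activity in plain HEK293 cells, and in GIRK2-only cells above 5% efficacy rising with concentration; inactive means the rest, including fluorescent compounds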;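 further: efficacy is normalized control-subtracted fluorescence 15 s after thallium addition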
The depositor's hits bear a star; i = inactive; nt = not tested or not shown; + = active, no number; [ ] = another dose, or the depositor's remark.

SMILES | GluA2 TARP mod | GIRK2 activator
O=C(NC1CC(=O)N(c2ccccc2)C1)c1ccccc1C(F)(F)F (centres undefined) | i | nt
CCOc1ccc(-n2nnnc2SC(C)C(=O)Nc2ccccc2F)cc1 (centres undefined) | + | nt
O=S(=O)(Cc1ccc(Cl)cc1)NCC(c1ccco1)N1CCOCC1 (centres undefined) | + | i
O=C(CN1C(=O)c2ccccc2C1=O)Nc1sc2c(c1-c1nc3ccccc3s1)CCCC2 | i | nt
O=C(c1ccccc1)N1N=C(c2ccc(F)cc2)CC1c1ccc2nccnc2c1 (centres undefined) | nt | i
Cc1nnc2ccc(N3CCN(S(=O)(=O)c4ccccc4Cl)CC3)nn12 | + | i
CCOCCN1N=C(c2ccc(F)cc2)Cn2c1nc1c2c(=O)n(C)c(=O)n1C | i | nt
COc1ccc(S(=O)(=O)NCC(O)c2ccc(C(F)(F)F)cc2)cc1Cl (centres undefined) | + | nt
Cc1nc2c(c(=O)c3ccccc3n2C)c(=O)n1C1CCCCCC1 | + | nt
COc1cn(-c2ccc(F)cc2)nc1C(=O)NCCN1CCOCC1 | i | i
COc1ccc(CNC(=O)C(=O)NCC(c2cccs2)N2CCOCC2)cc1 (centres undefined) | i | nt
Cc1ccccc1-c1ccc(N2CCC(C(=O)NCc3ccco3)CC2)nn1 | + | i
CC(C)NC(=O)Cn1cnc(-c2ccc(Cl)cc2)cc1=O | nt | i
CCCn1c(C2CC(=O)N(C(C)(C)C)C2)nc2ccccc21 (centres undefined) | i | nt
COc1cc(C)c(S(=O)(=O)N2CCN(c3ccc(C)cc3C)CC2)cc1C | i | nt
O=C(CCc1csc(NS(=O)(=O)c2ccccc2)n1)Nc1nc2ccccc2s1 | i | i
CCOC(=O)c1c(NC(=O)C2CCCCN2S(C)(=O)=O)sc(C)c1C (centres undefined) | i | i
Cn1cc(C(=O)N2CCCC2)cc(NC(=O)c2cccs2)c1=O | i | nt
COc1cc2oc(=O)cc(-c3ccccc3)c2cc1CCC(=O)O | i | i
CCCC(=O)NCCOc1ccc2nnc(-c3cccc(OC)c3)n2n1 | i | i
COc1cccc2sc(NC(=O)c3ccc(S(=O)(=O)N(C)C4CCCC4)cc3)nc12 | + | i
CC(=O)Cn1c(=O)c2c(nc3n(-c4cccc(Cl)c4)c(C)c(C)n23)n(C)c1=O | i | nt
Cc1c(C)n2c3c(=O)n(CC(N)=O)c(=O)n(C)c3nc2n1CCCn1ccnc1 | + | i
C=CCc1ccccc1OCC(O)CN(CCO)CCO (centres undefined) | i | nt
CCOC(=O)C1=C(CCl)NC(=O)NC1c1ccccc1Cl (centres undefined) | i | nt
SMILES | GluA2 TARP mod | GIRK2 activator
COC(=O)c1ccc2nc(NC(=O)C3CCCCC3)sc2c1 | i | i
CCOC(=O)Cn1c(-c2ccccc2)cn2c3c(=O)n(C)c(=O)n(C)c3nc12 | i | nt
O=C(C1=COCCO1)N(CCN1CCOCC1)c1nc2ccccc2s1 | i | nt
COc1cccc(-c2nnc3ccc(OCCNC(=O)c4sc(C)nc4C)nn23)c1 | i | i
Cc1cnc2c(c1SCC(=O)N1CCCCC1)c(=O)n(C)c(=O)n2C | i | i
CCN1CCN(C(=O)c2snc(-c3ccc(C)cc3)c2N)CC1 | nt | i
Cc1ccc(C(=O)N2CCN(c3nc(C)cc(N4CCCC4)n3)CC2)cc1 | + | nt
COc1ccc(Cl)cc1S(=O)(=O)NCc1ccsc1 | nt | i
O=C(Cn1nc2ccc(SCc3ccc(Cl)cc3)nn2c1=O)NCc1ccccc1 | i | i
CCc1ccccc1NC(=O)N1CCN(c2ccc3nnc(-c4ccco4)n3n2)CC1 | + | i
Cc1cc2c(=O)n(C)c(SCc3ccccc3)nc2s1 | i | nt
COc1cccc(-c2cc3ccc(OC(C)=O)cc3oc2=O)c1 | i | i
Cc1c(C)n2c3c(=O)n(CC(N)=O)c(=O)n(C)c3nc2n1C(C)C | i | i
Cc1cc(C)c2sc(N(Cc3ccco3)C(=O)c3ccccc3S(C)(=O)=O)nc2c1 | i | nt
N#C/C(=C\c1cccnc1)c1nc2ccccc2s1 | + | nt
Cc1cccn2c(=O)c(/C=N/O)c(NCCO)nc12 | i | nt
CC1CCCCN1C(=O)CSc1nc(-c2ccccc2)[nH]c1S(=O)(=O)c1ccccc1 (centres undefined) | + | i
O=C(CSc1ccc(-c2ccc3ccccc3c2)nn1)NCc1ccc2c(c1)OCO2 | i | i
O=C(Nc1ccc(F)c(Cl)c1)N1CCC2(CC1)NC(=O)N(CCc1ccccc1)C2=O | + | i
CCCCCCCCn1c(C)c(C)n2c3c(=O)n(C)c(=O)n(C)c3nc12 | i | i
COc1cccc(/C=C2/SC(=S)N(c3ccc4c(c3)OCO4)C2=O)c1OC | + | nt
COc1ccc(C2(CNS(C)(=O)=O)CCCC2)cc1 | i | i
O=S(=O)(Cc1cccc(F)c1)NCC(O)c1ccc(C(F)(F)F)cc1 (centres undefined) | + | i
Cc1ccc(Cl)cc1S(=O)(=O)NCC1CCN(C(C)C)CC1 | i | i
CCOc1ccc(S(=O)(=O)NCCn2nc(-c3ccc(OC)cc3)ccc2=O)c(OCC)c1 | i | nt
SMILES | GluA2 TARP mod | GIRK2 activator
CC(C)CCN1C(=O)C(C)(C)COc2ccc(NC(=O)COc3ccc(F)cc3)cc21 | + | nt
COc1ccc(OC)c(C(=O)/C=C/c2ccc(Cl)cc2)c1 | i | nt
O=C(Nc1cccc(-c2cnc3n2CCC3)c1)c1ccc2c(c1)OCO2 | + | i
O=C(Nc1ccc2c(c1)N(C(=O)c1ccco1)CC2)c1ccc2nsnc2c1 | i | i
Cc1ccc(Nc2cc(N3CCN(C(=O)c4ncccn4)CC3)nc(C)n2)cc1 | + | i
O=S(=O)(/C=C/c1ccccc1)N1CCC(COCc2ccc(Cl)cc2)CC1 | i | i
COc1ccc(NC(=O)CCCn2nc(-c3ccco3)ccc2=O)cc1OC | i | i
C=Cc1ccc(CN2C(=O)N(c3ccc(CC)cc3)C3CS(=O)(=O)CC32)cc1 (centres undefined) | + | nt
O=C(Cc1ccc(NC(=O)C2CC2)cc1)NCc1cccs1 | i | i
COc1ccc(Cc2nnc(C3CCN(C(=O)NC(C)(C)C)CC3)s2)cc1 | nt | i
COc1cc(/C=C/c2ccc3cccc(O)c3n2)ccc1OCc1ccccc1 | i | nt
O=C(Nc1nnc(Cc2cccs2)o1)c1ccccc1 | i | i
COc1ccc(CCC(=O)NCCn2ncc3c(N4CCCCC4)ncnc32)cc1 | + | i
CC(C)c1ccc(S(=O)(=O)NCC2CCN(C3CCCC3)CC2)cc1 | + | nt
O=C(CCCS(=O)(=O)c1ccc(F)cc1)Nc1nc(-c2ccc(Br)s2)cs1 | i | nt
Cc1cc(NC(=O)C(=O)NCC2(c3cccs3)CCCC2)c2ccccc2n1 | nt | 6.0%*[75 µM]
COc1cc(C(=O)Nc2c(C(C)C)cccc2C(C)C)cc(OC)c1OC | + | i
O=C(Nc1sc2c(c1C(=O)O)CCC2)c1cccc(Cl)c1 | + | nt
Cn1c(=O)c2c(NCCc3ccc(S(N)(=O)=O)cc3)ccnc2n(C)c1=O | + | i
CS(=O)(=O)N1CCN(C(=O)Cc2csc(Nc3ccc(F)cc3)n2)CC1 | i | i
O=C(Cn1c(CO)cnc1SCc1c(F)cccc1Cl)NC1CCCC1 | + | i
COCc1nc2ccccc2n1CC(O)COc1ccc(C(C)C)cc1 (centres undefined) | + | i

Source: PubChem BioAssay (several laboratories)
